14 sequences from publication PMC5700166 can be followed below.

The target of the experiment is T1, GST-Aq-NF-kB (Amphimedon queenslandica, UniProt A9Y5G7 2-389).
T1 sequence: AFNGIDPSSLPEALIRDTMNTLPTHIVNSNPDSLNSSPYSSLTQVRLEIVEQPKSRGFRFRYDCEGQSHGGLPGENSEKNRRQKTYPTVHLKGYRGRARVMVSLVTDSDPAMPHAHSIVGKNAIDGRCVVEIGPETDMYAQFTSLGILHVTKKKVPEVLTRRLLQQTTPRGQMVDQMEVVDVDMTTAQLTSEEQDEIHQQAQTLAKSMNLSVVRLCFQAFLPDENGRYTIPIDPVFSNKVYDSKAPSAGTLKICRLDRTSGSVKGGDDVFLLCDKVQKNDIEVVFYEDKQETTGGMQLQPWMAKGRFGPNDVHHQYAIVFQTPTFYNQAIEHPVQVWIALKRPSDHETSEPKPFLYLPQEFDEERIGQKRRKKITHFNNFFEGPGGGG
Put plainly: protein-binding microarray (PBM); PBM: ~300 nM protein, 6 mM HEPES pH 7.8, 80 mM KCl, 0.5 mM EDTA, 0.5 mM EGTA, 6% glycerol, 35 ng/ul poly-dIdC, 1% milk, 1 h, room temperature; Ap Aiptasia and Nv Nematostella (sea anemones) / Co Capsaspora / Aq Amphimedon (sponge) / Dm Drosophila / Hu human; RHD is the Rel homology domain; high values mean tight binding. The note with it: dsDNA, one strand shown.
Regarding “CCGATTAACATCAGGTGATCACCTGATGTTAATCGGGTCTTGATTCGCTTGACGCTGCTG”, the binding signal is 1.32 z-score.

In turn, “CCGATTAACATCAGGGGCCGTAATGATGTTAATCGGGTCTTGATTCGCTTGACGCTGCTG” gave a binding signal of 2.32 z-score.

“CCGATTAACATCAGGAACCTCCCTGATGTTAATCGGGTCTTGATTCGCTTGACGCTGCTG” registered a binding signal of 4.17 z-score.

The sequence “CCGATTAACATCAGGAAACAACCTGATGTTAATCGGGTCTTGATTCGCTTGACGCTGCTG” yielded a binding signal of 2.89 z-score. For “CCGATTAACATCATGGGGCATGCTGATGTTAATCGGGTCTTGATTCGCTTGACGCTGCTG” the value was 1.06 z-score; for “CCGATTAACATCAGGCAGTTCCCTGATGTTAATCGGGTCTTGATTCGCTTGACGCTGCTG”, 3.41 z-score; for “CCGATTAACATCAGGACACTCCCTGATGTTAATCGGGTCTTGATTCGCTTGACGCTGCTG”, 5.35 z-score. For “CCGATTAACATCAGGAATTTTTATGATGTTAATCGGGTCTTGATTCGCTTGACGCTGCTG” the value was 1.99 z-score; for “CCGATTAACATCAGGACTTGCCCTGATGTTAATCGGGTCTTGATTCGCTTGACGCTGCTG”, 4.8 z-score; for “CCGATTAACATCACGGAATTTCCTGATGTTAATCGGGTCTTGATTCGCTTGACGCTGCTG”, 4.83 z-score. The sequence “CCGATTAACATCAGGGGTCAGTATGATGTTAATCGGGTCTTGATTCGCTTGACGCTGCTG” displayed a binding signal of 1.09 z-score. For the sequence “CCGATTAACATCAAAATTCCGGGTGATGTTAATCGGGTCTTGATTCGCTTGACGCTGCTG”, the binding signal was determined as 1.67 z-score. For “CCGATTAACATCAGGAACGTCCCTGATGTTAATCGGGTCTTGATTCGCTTGACGCTGCTG” the value was 5.01 z-score; for “CCGATTAACATCACAAAAATTCCTGATGTTAATCGGGTCTTGATTCGCTTGACGCTGCTG”, 1.5 z-score.
